Tests used:
Assay in all cases: DAPPL (digital affinity profiling via proximity ligation, sequencing); 10 mM Tris-HCl pH 7.5, 50 mM NaCl, 1 mM DTT, 4% glycerol, room temperature, 30 min; GST-TFs on glutathione beads, 16-mer random dsDNA library, 0.1% formaldehyde crosslink after washing; high values mean tight binding
FEV = target: T1, FEV (Homo sapiens, UniProt Q99581 1-238); conditions: protein: recombinant; tags: N-terminal GST; dsDNA, one strand shown
T1 sequence: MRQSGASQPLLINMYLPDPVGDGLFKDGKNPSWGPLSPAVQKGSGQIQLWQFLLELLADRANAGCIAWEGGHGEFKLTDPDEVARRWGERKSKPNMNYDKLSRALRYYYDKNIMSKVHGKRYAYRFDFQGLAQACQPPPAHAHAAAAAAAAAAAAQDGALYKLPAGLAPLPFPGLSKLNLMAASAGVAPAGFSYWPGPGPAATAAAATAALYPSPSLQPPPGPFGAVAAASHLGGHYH
Outline: (§1)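 Beads coated with glutathione captured GST-fused human transcription factors that had been expressed in yeast, and the factors were then given DNA barcodes and pooled with a tag-only sample. The pools were incubated with 200 nmole of a random double-stranded 16-mer DNA library in Tris/NaCl/DTT/glycerol buffer for 30 min at room temperature, washed, crosslinked with 0.1% formaldehyde and proximity-ligated with BsaI/T4 ligase at 37 °C for 1 h. PCR amplification and Illumina NextSeq500 sequencing came last. Binding signal is each hexamer's read frequency for a factor divided by its frequency for the tag-only sample.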

ETV5 = ETV5 (Homo sapiens, UniProt P41161 1-510); conditions: protein: recombinant; tags: N-terminal GST; dsDNA, one strand shown
ETV5, sequence (P41161 whole entry): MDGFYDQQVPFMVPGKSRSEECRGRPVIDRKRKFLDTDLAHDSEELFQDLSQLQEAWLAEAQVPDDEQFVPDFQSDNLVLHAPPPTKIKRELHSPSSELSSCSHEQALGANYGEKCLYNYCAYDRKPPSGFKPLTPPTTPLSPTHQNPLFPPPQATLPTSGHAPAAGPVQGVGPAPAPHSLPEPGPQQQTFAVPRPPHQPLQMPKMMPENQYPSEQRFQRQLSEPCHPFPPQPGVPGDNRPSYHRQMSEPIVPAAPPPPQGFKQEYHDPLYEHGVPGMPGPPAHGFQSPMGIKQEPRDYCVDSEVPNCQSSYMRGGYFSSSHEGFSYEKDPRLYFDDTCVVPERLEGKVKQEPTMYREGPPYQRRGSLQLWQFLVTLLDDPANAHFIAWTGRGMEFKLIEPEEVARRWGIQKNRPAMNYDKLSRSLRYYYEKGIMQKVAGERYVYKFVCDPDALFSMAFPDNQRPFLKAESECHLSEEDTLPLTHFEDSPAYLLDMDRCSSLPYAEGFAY
Outline: as §1

HSF1 = HSF1 (Homo sapiens, UniProt Q00613 1-529); conditions: protein: recombinant; tags: N-terminal GST; chain copies: 3; dsDNA, one strand shown
HSF1, sequence (Q00613 whole entry): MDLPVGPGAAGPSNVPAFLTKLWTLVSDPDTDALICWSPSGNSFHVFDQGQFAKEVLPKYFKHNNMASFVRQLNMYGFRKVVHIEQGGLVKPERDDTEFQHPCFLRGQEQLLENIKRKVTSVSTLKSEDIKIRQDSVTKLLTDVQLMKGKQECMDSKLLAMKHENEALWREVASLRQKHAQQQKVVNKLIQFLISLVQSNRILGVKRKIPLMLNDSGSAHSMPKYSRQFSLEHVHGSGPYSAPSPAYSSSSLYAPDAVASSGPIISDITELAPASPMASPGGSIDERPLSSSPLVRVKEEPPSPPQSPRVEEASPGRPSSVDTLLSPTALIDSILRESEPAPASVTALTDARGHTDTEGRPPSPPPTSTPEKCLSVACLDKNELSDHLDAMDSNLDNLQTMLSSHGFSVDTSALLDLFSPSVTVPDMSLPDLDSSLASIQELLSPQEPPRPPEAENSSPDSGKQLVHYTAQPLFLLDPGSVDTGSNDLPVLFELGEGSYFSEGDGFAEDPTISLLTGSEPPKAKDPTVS
Outline: as §1

SPIC = target: T2, SPIC (Homo sapiens, UniProt Q8N5J4 1-248); conditions: protein: recombinant; tags: N-terminal GST; dsDNA, one strand shown
T2 sequence: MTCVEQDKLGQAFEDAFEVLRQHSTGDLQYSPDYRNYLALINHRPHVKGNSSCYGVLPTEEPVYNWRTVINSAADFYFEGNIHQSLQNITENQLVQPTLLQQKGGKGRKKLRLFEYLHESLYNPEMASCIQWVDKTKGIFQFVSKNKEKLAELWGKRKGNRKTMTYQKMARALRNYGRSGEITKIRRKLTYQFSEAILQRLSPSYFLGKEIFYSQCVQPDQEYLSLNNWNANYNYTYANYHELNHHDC
Outline: as §1

ELF4 = ELF4 (Homo sapiens, UniProt Q99607 1-663); conditions: protein: recombinant; tags: N-terminal GST; dsDNA, one strand shown
ELF4, sequence (Q99607 whole entry): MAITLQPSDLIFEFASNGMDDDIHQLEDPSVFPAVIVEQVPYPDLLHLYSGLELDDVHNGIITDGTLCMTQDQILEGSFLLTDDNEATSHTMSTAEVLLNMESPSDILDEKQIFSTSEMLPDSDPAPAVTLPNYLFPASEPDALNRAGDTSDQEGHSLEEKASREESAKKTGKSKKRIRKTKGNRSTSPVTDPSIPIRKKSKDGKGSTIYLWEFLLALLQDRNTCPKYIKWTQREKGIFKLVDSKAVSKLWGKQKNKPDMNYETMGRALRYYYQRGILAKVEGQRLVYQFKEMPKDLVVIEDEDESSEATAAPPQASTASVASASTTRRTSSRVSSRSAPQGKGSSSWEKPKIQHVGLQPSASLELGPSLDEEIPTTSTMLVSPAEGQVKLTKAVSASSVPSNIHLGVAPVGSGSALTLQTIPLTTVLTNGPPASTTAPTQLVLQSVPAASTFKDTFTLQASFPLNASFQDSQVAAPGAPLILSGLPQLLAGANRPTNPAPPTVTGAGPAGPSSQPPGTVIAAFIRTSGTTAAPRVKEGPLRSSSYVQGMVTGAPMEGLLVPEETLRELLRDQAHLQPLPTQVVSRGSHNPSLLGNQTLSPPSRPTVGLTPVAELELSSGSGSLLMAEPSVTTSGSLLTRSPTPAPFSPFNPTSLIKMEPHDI
Outline: as §1

ELK4 = target: T3, ELK4 (Homo sapiens, UniProt P28324-2 1-405); conditions: protein: recombinant; tags: N-terminal GST; dsDNA, one strand shown
T3 sequence: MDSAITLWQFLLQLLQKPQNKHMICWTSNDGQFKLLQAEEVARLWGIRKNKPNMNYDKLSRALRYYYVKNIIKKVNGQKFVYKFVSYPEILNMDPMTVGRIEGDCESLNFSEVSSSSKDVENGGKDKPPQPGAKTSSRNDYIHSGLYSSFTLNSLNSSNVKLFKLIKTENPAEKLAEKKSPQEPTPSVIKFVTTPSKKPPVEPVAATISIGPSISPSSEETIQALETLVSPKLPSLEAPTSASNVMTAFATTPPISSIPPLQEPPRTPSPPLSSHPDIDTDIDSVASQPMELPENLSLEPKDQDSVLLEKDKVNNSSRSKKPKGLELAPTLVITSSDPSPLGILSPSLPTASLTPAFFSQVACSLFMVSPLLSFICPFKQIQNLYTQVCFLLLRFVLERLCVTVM
Outline: as §1

ETV2 = target: T4, ETV2 (Homo sapiens, UniProt O00321 1-342); conditions: protein: recombinant; tags: N-terminal GST; dsDNA, one strand shown
T4 sequence: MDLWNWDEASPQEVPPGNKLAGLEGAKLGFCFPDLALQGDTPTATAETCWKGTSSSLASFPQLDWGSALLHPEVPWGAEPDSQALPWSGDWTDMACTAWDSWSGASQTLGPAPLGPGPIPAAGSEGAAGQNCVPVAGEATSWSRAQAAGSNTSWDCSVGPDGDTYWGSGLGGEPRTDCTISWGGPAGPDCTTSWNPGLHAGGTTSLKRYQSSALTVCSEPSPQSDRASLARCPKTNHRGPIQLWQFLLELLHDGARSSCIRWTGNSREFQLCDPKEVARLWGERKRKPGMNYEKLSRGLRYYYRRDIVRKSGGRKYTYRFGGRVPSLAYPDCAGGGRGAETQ
Outline: as §1

ELF3 = target: T5, ELF3 (Homo sapiens, UniProt P78545 1-371); conditions: protein: recombinant; tags: N-terminal GST; dsDNA, one strand shown
T5 sequence: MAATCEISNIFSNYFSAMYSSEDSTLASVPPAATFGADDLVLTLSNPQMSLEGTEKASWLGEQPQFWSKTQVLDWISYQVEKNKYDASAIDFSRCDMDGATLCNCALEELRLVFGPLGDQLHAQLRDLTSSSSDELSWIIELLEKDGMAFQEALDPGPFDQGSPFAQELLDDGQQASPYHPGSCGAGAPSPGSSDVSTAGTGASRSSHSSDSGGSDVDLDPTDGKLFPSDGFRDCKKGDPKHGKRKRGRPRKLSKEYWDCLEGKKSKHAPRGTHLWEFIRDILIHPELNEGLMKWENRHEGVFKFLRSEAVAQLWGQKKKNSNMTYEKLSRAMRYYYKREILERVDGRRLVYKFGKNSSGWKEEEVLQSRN
Outline: as §1

CRX = CRX (Homo sapiens, UniProt O43186 1-299); conditions: protein: recombinant; tags: N-terminal GST; dsDNA, one strand shown
CRX, sequence (O43186 whole entry): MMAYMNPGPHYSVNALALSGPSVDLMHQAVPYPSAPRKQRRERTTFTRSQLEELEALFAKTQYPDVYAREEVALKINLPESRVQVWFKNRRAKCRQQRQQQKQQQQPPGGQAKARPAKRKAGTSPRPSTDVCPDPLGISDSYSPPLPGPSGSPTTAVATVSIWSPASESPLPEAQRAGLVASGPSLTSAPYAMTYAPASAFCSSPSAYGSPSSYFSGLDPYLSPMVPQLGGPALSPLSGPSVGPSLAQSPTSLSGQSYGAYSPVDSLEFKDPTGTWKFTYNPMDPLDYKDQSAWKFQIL
Outline: as §1

ETV1 = ETV1 (Homo sapiens, UniProt P50549 1-477); conditions: protein: recombinant; tags: N-terminal GST; dsDNA, one strand shown
ETV1, sequence (P50549 whole entry): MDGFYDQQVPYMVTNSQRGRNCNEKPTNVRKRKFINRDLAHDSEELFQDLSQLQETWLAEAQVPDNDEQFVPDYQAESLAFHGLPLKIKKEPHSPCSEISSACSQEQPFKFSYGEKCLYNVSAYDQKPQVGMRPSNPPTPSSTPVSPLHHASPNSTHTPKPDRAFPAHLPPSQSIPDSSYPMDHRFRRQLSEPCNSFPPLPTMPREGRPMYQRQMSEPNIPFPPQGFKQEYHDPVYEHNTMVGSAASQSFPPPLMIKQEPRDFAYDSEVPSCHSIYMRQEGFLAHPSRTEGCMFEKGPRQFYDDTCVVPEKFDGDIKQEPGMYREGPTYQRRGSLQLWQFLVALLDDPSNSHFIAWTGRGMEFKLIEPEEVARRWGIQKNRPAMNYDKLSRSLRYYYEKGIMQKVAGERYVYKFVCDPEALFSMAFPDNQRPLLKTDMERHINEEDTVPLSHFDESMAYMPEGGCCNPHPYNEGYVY
Outline: as §1

ERF = target: T6, ERF (Homo sapiens, UniProt P50548 1-548); conditions: protein: recombinant; tags: N-terminal GST; dsDNA, one strand shown
T6 sequence: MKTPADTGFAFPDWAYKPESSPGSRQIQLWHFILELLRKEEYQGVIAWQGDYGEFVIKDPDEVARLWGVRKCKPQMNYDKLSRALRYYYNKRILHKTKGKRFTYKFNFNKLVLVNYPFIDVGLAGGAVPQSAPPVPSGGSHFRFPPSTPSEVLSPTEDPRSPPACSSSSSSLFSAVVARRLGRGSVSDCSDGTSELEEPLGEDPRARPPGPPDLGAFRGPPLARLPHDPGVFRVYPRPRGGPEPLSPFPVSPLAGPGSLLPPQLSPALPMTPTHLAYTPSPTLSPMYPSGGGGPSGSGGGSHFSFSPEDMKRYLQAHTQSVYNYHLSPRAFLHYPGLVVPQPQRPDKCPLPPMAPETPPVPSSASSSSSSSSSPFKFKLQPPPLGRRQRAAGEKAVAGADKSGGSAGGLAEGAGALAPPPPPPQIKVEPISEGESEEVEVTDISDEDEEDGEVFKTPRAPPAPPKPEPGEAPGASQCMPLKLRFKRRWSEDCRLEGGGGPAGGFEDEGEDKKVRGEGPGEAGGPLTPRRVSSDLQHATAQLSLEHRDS
Outline: as §1

ETV3L = target: T7, ETV3L (Homo sapiens, UniProt Q6ZN32 1-361); conditions: protein: recombinant; tags: N-terminal GST; dsDNA, one strand shown
T7 sequence: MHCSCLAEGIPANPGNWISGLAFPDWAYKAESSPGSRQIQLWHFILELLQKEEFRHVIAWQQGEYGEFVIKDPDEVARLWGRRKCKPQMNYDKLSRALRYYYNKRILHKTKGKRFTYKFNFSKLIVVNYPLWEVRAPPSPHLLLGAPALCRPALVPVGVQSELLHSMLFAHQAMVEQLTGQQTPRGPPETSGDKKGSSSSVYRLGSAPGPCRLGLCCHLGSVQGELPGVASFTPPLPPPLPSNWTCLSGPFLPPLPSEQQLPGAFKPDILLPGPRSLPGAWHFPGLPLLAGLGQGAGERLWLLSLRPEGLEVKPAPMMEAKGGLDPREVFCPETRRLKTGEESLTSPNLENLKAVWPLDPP
Outline: as §1

ETS2 = target: T8, ETS2 (Homo sapiens, UniProt P15036 1-469); conditions: protein: recombinant; tags: N-terminal GST; dsDNA, one strand shown
T8 sequence: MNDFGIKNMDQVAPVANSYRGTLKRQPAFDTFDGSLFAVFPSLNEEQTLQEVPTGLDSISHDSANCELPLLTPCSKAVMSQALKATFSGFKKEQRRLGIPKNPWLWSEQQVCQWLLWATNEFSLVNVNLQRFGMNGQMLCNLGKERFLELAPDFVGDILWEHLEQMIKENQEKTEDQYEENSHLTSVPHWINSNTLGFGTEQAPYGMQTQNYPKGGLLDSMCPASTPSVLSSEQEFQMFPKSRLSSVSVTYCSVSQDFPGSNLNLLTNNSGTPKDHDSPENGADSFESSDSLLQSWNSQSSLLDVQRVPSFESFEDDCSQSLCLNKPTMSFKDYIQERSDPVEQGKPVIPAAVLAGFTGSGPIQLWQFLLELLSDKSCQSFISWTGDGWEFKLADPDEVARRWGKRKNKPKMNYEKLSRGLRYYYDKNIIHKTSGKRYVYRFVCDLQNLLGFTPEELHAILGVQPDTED
Outline: as §1

SPDEF = target: T9, SPDEF (Homo sapiens, UniProt O95238 1-335); conditions: protein: recombinant; tags: N-terminal GST; dsDNA, one strand shown
T9 sequence: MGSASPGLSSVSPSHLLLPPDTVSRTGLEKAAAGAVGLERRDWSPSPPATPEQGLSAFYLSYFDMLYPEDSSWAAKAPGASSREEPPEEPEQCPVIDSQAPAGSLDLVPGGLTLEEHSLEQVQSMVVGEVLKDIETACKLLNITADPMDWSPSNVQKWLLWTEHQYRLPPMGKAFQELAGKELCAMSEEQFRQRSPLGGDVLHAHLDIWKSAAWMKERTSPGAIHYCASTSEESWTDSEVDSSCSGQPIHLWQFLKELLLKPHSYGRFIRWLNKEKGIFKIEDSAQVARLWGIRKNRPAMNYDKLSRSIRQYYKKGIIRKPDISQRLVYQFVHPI
Outline: as §1

ETV7 = target: T10, ETV7 (Homo sapiens, UniProt Q9Y603 1-341); conditions: protein: recombinant; tags: N-terminal GST; dsDNA, one strand shown
T10 sequence: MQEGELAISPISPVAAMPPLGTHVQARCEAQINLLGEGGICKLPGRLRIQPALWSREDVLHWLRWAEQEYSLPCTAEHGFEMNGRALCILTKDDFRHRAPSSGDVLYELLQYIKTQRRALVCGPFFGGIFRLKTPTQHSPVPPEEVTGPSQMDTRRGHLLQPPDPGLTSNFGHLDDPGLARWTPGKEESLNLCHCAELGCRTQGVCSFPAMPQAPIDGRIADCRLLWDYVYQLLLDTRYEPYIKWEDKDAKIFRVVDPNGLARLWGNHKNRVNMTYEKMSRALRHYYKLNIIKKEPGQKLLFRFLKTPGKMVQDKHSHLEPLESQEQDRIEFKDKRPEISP
Outline: as §1

ELF5 = target: T11, ELF5 (Homo sapiens, UniProt Q9UKW6-2 1-255); conditions: protein: recombinant; tags: N-terminal GST; dsDNA, one strand shown
T11 sequence: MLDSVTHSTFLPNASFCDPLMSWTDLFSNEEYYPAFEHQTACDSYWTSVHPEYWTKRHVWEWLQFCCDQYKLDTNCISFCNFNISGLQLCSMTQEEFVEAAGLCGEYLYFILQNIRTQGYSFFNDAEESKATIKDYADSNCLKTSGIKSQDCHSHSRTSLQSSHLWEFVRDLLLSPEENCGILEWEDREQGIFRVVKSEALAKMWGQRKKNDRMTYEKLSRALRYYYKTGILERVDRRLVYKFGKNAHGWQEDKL
Outline: as §1

ETV3 = target: T12, ETV3 (Homo sapiens, UniProt P41162-2 1-143); conditions: protein: recombinant; tags: N-terminal GST; dsDNA, one strand shown
T12 sequence: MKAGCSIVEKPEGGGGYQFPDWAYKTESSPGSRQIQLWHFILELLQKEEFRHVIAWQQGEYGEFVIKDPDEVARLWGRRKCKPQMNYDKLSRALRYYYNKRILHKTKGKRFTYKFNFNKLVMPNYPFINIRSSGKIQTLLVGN
Outline: as §1

ETV6 = ETV6 (Homo sapiens, UniProt P41212 1-452); conditions: protein: recombinant; tags: N-terminal GST; dsDNA, one strand shown
ETV6, sequence (P41212 whole entry): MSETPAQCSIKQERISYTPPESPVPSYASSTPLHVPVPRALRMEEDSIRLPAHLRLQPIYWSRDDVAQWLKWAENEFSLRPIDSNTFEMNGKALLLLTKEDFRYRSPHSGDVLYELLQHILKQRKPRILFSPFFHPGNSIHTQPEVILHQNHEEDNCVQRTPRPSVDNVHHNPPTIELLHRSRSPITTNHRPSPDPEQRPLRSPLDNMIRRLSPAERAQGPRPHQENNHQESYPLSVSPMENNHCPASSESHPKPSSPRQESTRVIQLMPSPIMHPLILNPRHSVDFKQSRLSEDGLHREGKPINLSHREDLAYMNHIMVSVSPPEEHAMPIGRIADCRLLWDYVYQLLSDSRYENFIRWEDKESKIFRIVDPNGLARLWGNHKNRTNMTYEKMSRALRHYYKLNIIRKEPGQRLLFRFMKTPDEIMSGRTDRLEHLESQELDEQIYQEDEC
Outline: as §1

Question: Which binding signal (FEV) does the source give for TATGCA here?
Answer: 1.26 fold enrichment (6-mer frequency, TF over GST control)

Question: And the binding signal (ETV5)?
Answer: 1.18 fold enrichment (6-mer frequency, TF over GST control)

Question: And the binding signal (HSF1)?
Answer: 1.1 fold enrichment (6-mer frequency, TF over GST control)

Question: What about the binding signal (SPIC) of the same sequence?
Answer: 1.24 fold enrichment (6-mer frequency, TF over GST control)

Question: What about the binding signal (ELF4) of the same sequence?
Answer: 1.27 fold enrichment (6-mer frequency, TF over GST control)

Question: What about the binding signal (ELK4) of the same sequence?
Answer: 1.37 fold enrichment (6-mer frequency, TF over GST control)

Question: And the binding signal (ETV2)?
Answer: 1.37 fold enrichment (6-mer frequency, TF over GST control)

Question: What about the binding signal (ELF3) of the same sequence?
Answer: 1.25 fold enrichment (6-mer frequency, TF over GST control)

Question: And the binding signal (CRX)?
Answer: 1.22 fold enrichment (6-mer frequency, TF over GST control)

Question: What about the binding signal (ETV1) of the same sequence?
Answer: 1.19 fold enrichment (6-mer frequency, TF over GST control)

Question: And the binding signal (ERF)?
Answer: 1.25 fold enrichment (6-mer frequency, TF over GST control)

Question: And the binding signal (ETV3L)?
Answer: 1.27 fold enrichment (6-mer frequency, TF over GST control)

Question: What about the binding signal (ETS2) of the same sequence?
Answer: 1.29 fold enrichment (6-mer frequency, TF over GST control)

Question: And the binding signal (SPDEF)?
Answer: 1.36 fold enrichment (6-mer frequency, TF over GST control)

Question: And the binding signal (ETV7)?
Answer: 1.18 fold enrichment (6-mer frequency, TF over GST control)

Question: What about the binding signal (ELF5) of the same sequence?
Answer: 1.23 fold enrichment (6-mer frequency, TF over GST control)

Question: And the binding signal (ETV3)?
Answer: 1.33 fold enrichment (6-mer frequency, TF over GST control)

Question: And the binding signal (ETV6)?
Answer: 1.15 fold enrichment (6-mer frequency, TF over GST control)

From paper PMC7862700, “An all-to-all approach to the identification of sequence-specific readers for epigenetic DNA modifications on cytosine”
